The text below walks through data of the supplement of paper PMC7393113.

SMILES strings stand for the structures. ± gives the standard deviation of the averaged measurements.

This assay relates to iBMDM (immortalised mouse bone-marrow-derived macrophages), LPS-stimulated. Nature of the assay: mitochondrial superoxide (MitoSOX fluorescence) fold increase over unstimulated control; higher = more LPS-induced mitochondrial ROS (less inhibition). Particulars: inhibitor concentration: 500 nM, LPS: 100 ng/ml. An outline of the steps: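 Immortalised mouse bone-marrow-derived macrophages in black 96-well plates were kept in phenol-red-free 1% FCS/DMEM for 20 h, pretreated 30 min with kinase inhibitors (500 nM), loaded with 1 μM MitoSox for 10 min and then given LPS (100 ng/ml). Fluorescence at excitation/emission 510/580 nm was read on a ClarioStar plate reader every 60 min for 4 h, with wells in triplicate. Mitochondrial superoxide is given as fold induction over untreated macrophages, averaged across replicates.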

As to `Nc1ncnc2c1c(-c1cnc3[nH]ccc3c1)nn2C1CCCC1`, the mitochondrial superoxide by setting is: (time after LPS: 1 h) 1.34 ± 0.077; (time after LPS: 2 h) 1.41 ± 0.079; (time after LPS: 4 h) 1.57 ± 0.058.

As to `C[C@@]1(C(=O)Nc2ccc(F)nc2)CCCN1c1nc(Nc2cc(C3CC3)n[nH]2)c2cccn2n1`, the mitochondrial superoxide was found to be 1.38 ± 0.051 (time after LPS: 1 h), 1.43 ± 0.06 (time after LPS: 2 h) and 1.45 ± 0.066 (time after LPS: 4 h).

Take `Cn1cnc2c(F)c(Nc3ccc(Br)cc3F)c(C(=O)NOCCO)cc21`: the mitochondrial superoxide is, setting by setting: (time after LPS: 1 h) 1.13 ± 0.046; (time after LPS: 2 h) 1.26 ± 0.038; (time after LPS: 4 h) 1.29 ± 0.028.

Take `Cc1ccc(C(=O)Nc2ccc(CN3CCN(C)CC3)c(C(F)(F)F)c2)cc1C#Cc1cnc2cccnn12`: the mitochondrial superoxide was 1.08 ± 0.068 (time after LPS: 1 h), 1.13 ± 0.014 (time after LPS: 2 h) and 1.23 ± 0.048 (time after LPS: 4 h).

Turning to `CCOc1cc2ncc(C#N)c(Nc3ccc(OCc4ccccn4)c(Cl)c3)c2cc1NC(=O)/C=C/CN(C)C` [Neratinib (HKI-272)], the mitochondrial superoxide was 1.06 ± 0.1 (time after LPS: 1 h), 1.19 ± 0.14 (time after LPS: 2 h) and 1.27 ± 0.092 (time after LPS: 4 h).

With `C[C@@H]1COCCN1c1cc(C2(S(C)(=O)=O)CC2)nc(-c2cccc3[nH]ccc23)n1`, the mitochondrial superoxide runs as follows: (time after LPS: 1 h) 1.19 ± 0.055; (time after LPS: 2 h) 1.244 ± 0.0093; (time after LPS: 4 h) 1.34 ± 0.052.

For `C#Cc1cccc(Nc2ncnc3cc(OC)c(OCCCCCCC(=O)NO)cc23)c1`, the mitochondrial superoxide is, setting by setting: (time after LPS: 1 h) 1.189 ± 0.011; (time after LPS: 2 h) 1.2 ± 0.047; (time after LPS: 4 h) 1.22 ± 0.051.

For the compound `C=CC(=O)Nc1cccc(Nc2nc(Nc3ccc(Oc4ccnc(C(=O)NC)c4)cc3)ncc2F)c1`, the mitochondrial superoxide (time after LPS: 1 h) came to 1.4 ± 0.018, the mitochondrial superoxide (time after LPS: 2 h) was found to be 1.49 ± 0.031 and the mitochondrial superoxide (time after LPS: 4 h) was determined as 1.6 ± 0.023.

On to `CN1CCN(S(=O)(=O)c2ccc(-c3cnc(N)c(C(=O)Nc4cccnc4)n3)cc2)CC1`, for which the mitochondrial superoxide by setting is: (time after LPS: 1 h) 1.34 ± 0.053; (time after LPS: 2 h) 1.46 ± 0.031; (time after LPS: 4 h) 1.63 ± 0.03.

On to `CCOc1ccn(-c2ccc(F)cc2)c(=O)c1C(=O)Nc1ccc(Oc2ccnc(N)c2Cl)c(F)c1`, for which the mitochondrial superoxide (time after LPS: 1 h) is 1.25 ± 0.045, the mitochondrial superoxide (time after LPS: 2 h) turned out to be 1.28 ± 0.084 and the mitochondrial superoxide (time after LPS: 4 h) came to 1.28 ± 0.017.

Turning to `Nc1nc(Nc2ccc(S(N)(=O)=O)cc2)nn1C(=O)c1c(F)cccc1F`, the mitochondrial superoxide (time after LPS: 1 h) amounted to 1.15 ± 0.04, the mitochondrial superoxide (time after LPS: 2 h) worked out at 1.13 ± 0.027 and the mitochondrial superoxide (time after LPS: 4 h) is 1.11 ± 0.021.

As for `COc1cc(Nc2nc3ccccc3nc2NS(=O)(=O)c2ccc(NC(=O)c3ccc(C)c(OC)c3)cc2)cc(OC)c1`, the mitochondrial superoxide came out at 1.17 ± 0.022 (time after LPS: 1 h), 1.23 ± 0.06 (time after LPS: 2 h) and 1.33 ± 0.061 (time after LPS: 4 h).

In the case of `Cn1cc(-c2ccc3ncc(Cc4ccc5ncccc5c4)n3n2)cn1`, the mitochondrial superoxide stood at 1.24 ± 0.1 (time after LPS: 1 h), 1.34 ± 0.053 (time after LPS: 2 h) and 1.61 ± 0.14 (time after LPS: 4 h).

Consider `C[C@@H](N)[C@H]1CC[C@H](C(=O)Nc2ccncc2)CC1`, for which the mitochondrial superoxide is, setting by setting: (time after LPS: 1 h) 1.56 ± 0.061; (time after LPS: 2 h) 1.67 ± 0.11; (time after LPS: 4 h) 1.71 ± 0.065.

Take `NC(=O)c1cccc(-c2cc(Nc3ccc(OC(F)(F)F)cc3)ncn2)c1`: the mitochondrial superoxide reads like this: (time after LPS: 1 h) 1.14 ± 0.054; (time after LPS: 2 h) 1.11 ± 0.054; (time after LPS: 4 h) 1.21 ± 0.082.

`COc1cc2/c(=N/c3ccc(Br)cc3F)nc[nH]c2cc1OCC1CCN(C)CC1` [Vandetanib (ZD6474)]: the mitochondrial superoxide runs as follows: (time after LPS: 1 h) 1.57 ± 0.036; (time after LPS: 2 h) 1.63 ± 0.054; (time after LPS: 4 h) 1.7 ± 0.077.

As for `C=CC(=O)Nc1ccc2ncnc(Nc3ccc(OCc4cccc(F)c4)c(Cl)c3)c2c1`, the mitochondrial superoxide by setting is: (time after LPS: 1 h) 1.18 ± 0.017; (time after LPS: 2 h) 1.204 ± 0.0092; (time after LPS: 4 h) 1.42 ± 0.13.

On to `CC(C)(C#N)c1ccc(N2C(=O)OCc3cnc4ccc(-c5cnc6ccccc6c5)cc4c32)cc1`, for which the mitochondrial superoxide runs as follows: (time after LPS: 1 h) 1.4 ± 0.039; (time after LPS: 2 h) 1.48 ± 0.056; (time after LPS: 4 h) 1.676 ± 0.013.

As for `CNC(=O)c1c(F)cccc1Nc1nc(Nc2cc3c(cc2OC)CCN3C(=O)CN(C)C)nc2[nH]ccc12`, the mitochondrial superoxide was determined as 1.28 ± 0.057 (time after LPS: 1 h), 1.47 ± 0.031 (time after LPS: 2 h) and 1.64 ± 0.015 (time after LPS: 4 h).

`Cc1ccc(C(=O)Nc2ccc(CN3CCN(C)CC3)c(C(F)(F)F)c2)cc1C#Cc1cnc2[nH]ncc2c1`: the mitochondrial superoxide is 1.42 ± 0.049 (time after LPS: 1 h), 1.53 ± 0.032 (time after LPS: 2 h) and 1.75 ± 0.062 (time after LPS: 4 h).

For the compound `Cc1nc(NC(=O)N2CCC[C@H]2C(N)=O)sc1-c1csc(C(C)(C)C)n1`, the mitochondrial superoxide is, setting by setting: (time after LPS: 1 h) 1.31 ± 0.053; (time after LPS: 2 h) 1.43 ± 0.015; (time after LPS: 4 h) 1.64 ± 0.053.

Take `O=C(Nc1ccc(OC(F)(F)F)cc1)c1sccc1NCc1ccnc2ccccc12`: the mitochondrial superoxide (time after LPS: 1 h) was found to be 1.21 ± 0.044, the mitochondrial superoxide (time after LPS: 2 h) was 1.2 ± 0.067 and the mitochondrial superoxide (time after LPS: 4 h) came to 1.25 ± 0.031.

Turning to `c1cncc(CN2CCC(n3ncc4c(N5CCOCC5)nc(-c5ccc6[nH]ccc6c5)nc43)CC2)c1`, the mitochondrial superoxide was found to be 1.34 ± 0.059 (time after LPS: 1 h), 1.48 ± 0.077 (time after LPS: 2 h) and 1.66 ± 0.063 (time after LPS: 4 h).

For `O=C1NC(=O)/C(=C/c2ccc3nccc(-c4ccncc4)c3c2)S1`, the mitochondrial superoxide reads like this: (time after LPS: 1 h) 1.12 ± 0.055; (time after LPS: 2 h) 1.23 ± 0.11; (time after LPS: 4 h) 1.33 ± 0.1.

Turning to `CN1CCN(C2CCN(C(=O)Nc3cc(Oc4ccc(NC(=O)C5(C(=O)Nc6ccc(F)cc6)CC5)c(F)c4)ccn3)CC2)CC1` [Golvatinib (E7050)], the mitochondrial superoxide was determined as 1.04 ± 0.073 (time after LPS: 1 h), 1.08 ± 0.075 (time after LPS: 2 h) and 1.09 ± 0.071 (time after LPS: 4 h).
